From PubChem BioAssay (NCI)
The panel holds about 83,000 compounds, 20% with a hit somewhere; the sample as a whole holds those more often.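 In brief: 96-well plates, 48 h treatment, single concentration, percent growth endpoint.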 Unmarked numbers belong to inactive results. Active and inactive are the calls of the source.

system: U251 CNS; experiment: NCI-60 one-dose screen, 48 h (100 = growth as untreated, 0 = no growth, -100 = all killed); details: 10 µM unless noted
Method: Growth inhibition of the U251 human tumor cell line is measured as a screen for anti-cancer activity. Cells are grown in 96 well plates and exposed to the test compound for 48 hours. Compounds are tested at a single concentration, which is 10^-5 M for most compounds. The reported endpoint is percent growth (GI% or GIPRCNT), where numbers from 0 - 100% represent growth inhibition, and numbers from -100% - 0 represent cell death. For example, a value of 40 represents 60% growth inhibition. A value of 0 means no net growth occurred over the course of the experiment. A value of -40 indicates 40% of cells at the beginning of the experiment died by the end of the experiment. A value of -100 means all cells are dead at the end of the experiment.
NCI-60 Human Tumor Cell Lines Screen was performed using the standard one-dose NCI protocol, which is described in more detail at https://dtp.cancer.gov/discovery_development/nci-60/default.htm.
Compounds with GIPRCNT values below 10 were considered active. Activity score was based on GIPRCNT using the following formula: […]
Score is 0 for GIPRCNT values of 100 or above, 50 for GIPRCNT values of 0, and 100 for GIPRCNT values of -100.

Structure (SMILES) | growth
O=C1c2cccc3cccc(c23)C(=O)N1CCCCCCCCCCN1C(=O)c2cccc3cccc(c23)C1=O | 100%
Cc1cc(N)cc(C)c1-c1c(Br)cc(N)cc1Br | 22.2%
CC(C)N(C(=S)SSC(=S)N(C(C)C)C(C)C)C(C)C | 94.5%
O=C(Nc1ccc(-n2ccc3c(NC(=O)c4ccccc4)nccc32)cc1)c1ccc(N2CCOCC2)c(C(F)(F)F)c1 | 14.4%
C=CCOc1ccc2c(C)cc(=O)oc2c1 | 89%
O=C(Nc1ccncc1)C(=O)c1cn(S(=O)(=O)c2cccc(Cl)c2F)c2ccccc12 | 73.6%
NC(N)=N/N=C/c1cccc(Cl)c1Cl | 73.3%
CCOC(=O)C1=C(C)NC(=S)NC1c1ccccc1 (stereo not given) | 105%
Nc1ccc(C2=NNC(=O)Cc3cc4c(cc32)OCCO4)cc1Cl | 39.1%
O=C(N/N=C/c1ccccc1O)c1ccncc1 | 39.2%
Oc1ccc(-c2nnc3c4[nH]ccc4ncn23)cc1 | 102%
COc1cc(NC(=O)CSc2nc3ccc(Cl)cc3c(=O)n2-c2ccccc2)cc(OC)c1OC | 92.5%
Clc1cccc(CNc2c3ccccc3nc3ccccc23)c1 | 22.7%
C=CCOC(=O)C1=C(C)NC2=C(C(=O)CCC2)C1c1ccc(F)cc1 (stereo not given) | 97.8%
COc1ccc(/C(C)=N/NC(=O)CSc2nc3ccccc3c(=O)n2CCc2ccc(S(N)(=O)=O)cc2)cc1 | -32.9% (active)
Clc1ccc(-c2cnc3c(-c4ccnc(N5CCNCC5)c4)cnn3c2)cc1 | -58.1% (active)
COc1ccc(-c2conc2-n2nc(-c3ccccc3)nc2-c2ccccc2)cc1 | 106%
N#CCCn1cnc2c(N)ncnc21 | 98.8%
ClCc1c(Cl)c(Cl)c(Cl)c(CCl)c1Cl | -25.4% (active)
CCCCCCCCOC(=O)C(C)OC(=O)OCCOCCOC(=O)OC(C)C(=O)OCCCCCCCC (stereo not given) | 106%

Structure (SMILES) | growth
NC(=O)N/N=C\c1ccc([N+](=O)[O-])o1 | 93%
O=P(O)(O)C(O)(Cc1cccnc1)P(=O)(O)O | 81.6%
CCCCCCCCCCCCNC(=O)N[C@H](C(=O)N[C@H]1/C=C/CCNC(=O)/C=C/[C@H](C)NC1=O)C(C)C | -95.3% (active)
CC(C)c1ccc(-c2cnc3nonc3n2)cc1 | 65.9%
COc1ccc2nc(C)cc(Sc3nc4ccccc4s3)c2c1 | 39.6%
Cc1ccc(OC2=C(C#N)C(=N)N3C(=NN2)Sc2c(C)ccc(C)c23)cc1 | 103%
CC(=O)Nc1ccc(/C=N/N2CCCCCC2)cc1 | 90.4%
c1coc(CNc2c3ccccc3nc3ccccc23)c1 | 65.1%
CCCCn1cnc2c(SCc3ccc([N+](=O)[O-])cc3)nc(N)nc21 | 90.6%
COc1ccc(CC2c3cc(OC)c(OC)cc3CC[N+]2(C)CCC(=O)OCCCCCOC(=O)CC[N+]2(C)CCc3cc(OC)c(OC)cc3C2Cc2ccc(OC)c(OC)c2)cc1OC (stereo not given) | 93.4%
N/C(=C\C(=O)n1nc(-c2ccccc2)cc1N)c1ccccc1 | 36.7%
COc1ccc2c(c1)N(Cc1ccc(Cl)cc1)CCC2N1CCCC1=O (stereo not given) | 39.1%
CCOC(=O)CCN(CCC(=O)OCC)c1ccccc1 | 92.5%
C/C(=N\NC(=O)CSc1nc2ccccc2c(=O)n1CCc1ccc(S(N)(=O)=O)cc1)c1ccc(Br)cc1 | 8.33% (active)
COc1ccc2c(c1)OC1=C(C(=O)OC1)C2c1cc(OC)c2c(c1)OCCO2 (stereo not given) | 20.5%
COc1ccc(C(=O)OC2C(OC3C(O)COC(O[C@H]4C[C@H]5[C@@H]6CC=C7C[C@@H](O)CC[C@]7(C)[C@H]6CC[C@]5(C)[C@H]4[C@H](C)C(=O)CCC(C)C)C3OC(=O)C(C)C)OCC(O)C2O)cc1 (stereo not given in full) | 2.54% (active)
O=C(/C=C/c1ccco1)c1ccccc1O | 109%
O=C1CCCN1C(O)CCN(Cc1ccccc1)Cc1ccc(Cl)cc1 (stereo not given) | 102%
O=C(/C=C/c1ccc(F)cc1)N1CCN(C(=O)/C=C/c2ccc(C(F)(F)F)cc2)CC1 | 107%
O=[N+]([O-])c1ccc(N=Nc2c(NNc3ccc([N+](=O)[O-])cn3)cc(S(=O)(=O)O)c3ccccc23)nc1 | 68.7%
